Experimental data reported in article PMC5540273 (PLoS ONE, 2017).

Key:
Conditions in all cases: concentration: 1 μM, replicates: in singlicate; n = 1
MAP3K15 = tested on: MAP3K15
MAP3K1 = tested on: MAP3K1
MAP3K2 = tested on: MAP3K2
MAP3K3 = tested on: MAP3K3
MAP3K4 = tested on: MAP3K4
MAP4K2 = tested on: MAP4K2
MAP4K3 = tested on: MAP4K3
MAP4K4 = tested on: MAP4K4
MAP4K5 = tested on: MAP4K5
MAPKAPK2 = tested on: MAPKAPK2
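Also: KINOMEscan kinase panel screen.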

Row | Compound | %Inh (MAP3K15) | %Inh (MAP3K1) | %Inh (MAP3K2) | %Inh (MAP3K3) | %Inh (MAP3K4) | %Inh (MAP4K2) | %Inh (MAP4K3) | %Inh (MAP4K4) | %Inh (MAP4K5) | %Inh (MAPKAPK2)
1 | O=C(O)C(F)(F)F.O=c1[nH]ccc2nc(N[C@@H]3CCNC3)nc(Nc3ccc4c(c3)S(=O)(=O)CC4)c12 [GSK2181306] | 49% | 28% | 85% | 76% | 34% | 100% | 96% | 92.6% | 95.6% | 33%
2 | Cc1ccc(C)c(NC(=O)Nc2ccc(C)c(-c3ccc(C(=O)Nc4ccncc4)cc3)c2)c1 [GSK1398473] | 83% | 9% | 30% | 0% | 43% | 0% | 2% | 9% | 5% | 5%
3 | Cc1ccc(Nc2ccnc(Nc3ccc(C)c(F)c3)n2)cc1O.Cl [GW582868] | 0% | 2% | 0% | 0% | 40% | 0% | 96.8% | 5% | 2% | 0%
4 | Cl.Cl.NC(CNC(=O)c1cc(Br)c(-c2ccnc3[nH]ccc23)s1)c1ccccc1 (stereo not drawn) [GSK1322949] | 16% | 14% | 27% | 15% | 3% | 56% | 20% | 53% | 4% | 0%
5 | Nc1ncnc2scc(-c3ccc(NC(=O)Cc4cc(F)ccc4F)cc3)c12.O=C(O)C(F)(F)F [SB-731254-M] | 24% | 10% | 82% | 63% | 22% | 16% | 54% | 1% | 70% | 35%
6 | O=C(Nc1n[nH]c2nc(-c3ccccc3O)ccc12)C1CC1 [SB-711880] | 0% | 0% | 19% | 4% | 0% | 0% | 44% | 58% | 0% | 0%
7 | O=C(Nc1n[nH]c2nc(-c3cccc(O)c3)ccc12)C1CC1 [SB-711805] | 15% | 17% | 14% | 50% | 0% | 9% | 0% | 13% | 0% | 0%
8 | O=C(Nc1n[nH]c2nc(-c3ccccc3)ccc12)C1CC1 [SB-708999] | 3% | 17% | 6% | 0% | 28% | 0% | 1% | 53% | 12% | 4%
9 | COc1ccc(C)c(Nc2ccnc(Nc3ccc(-c4cnc[nH]4)cc3)n2)c1.Cl [GW784041] | 0% | 0% | 0% | 28% | 18% | 0% | 6% | 23% | 19% | 0%
